aSyn UTR act = Activators via SNCA 5'UTR binding, MLPCN; alpha-synuclein 5'UTR reporter, activators screen; 300,000 compounds, 7.1% hits; activity score, % (tested at 7.5 µM), hits read low; in the data active = activity score below about -60%
The depositor's hits bear a star. A selection follows.

SMILES	aSyn UTR act
COc1ccc(-c2csc(Nc3ccccn3)n2)cc1OC	-169.5*
C=CCNC(=O)c1c(Br)cnn1-c1ccc(C)cc1	-87.8*
CCn1cnc2sc(-c3ccccc3)cc2c1=O	-130.1*
O=c1oc2cc(O)c(Cl)cc2c2ccccc12	-87.5*
C=CCn1c(SCc2ccc(OC)cc2)nnc1-c1cccnc1	-117.4*
NC(=O)c1ccc(-c2ncc(-c3ccccc3)o2)cc1	-68.3*
CCN(CC)C(=O)c1cc2c(=O)n3ccccc3nc2s1	-125.3*
O=C(NC(=S)NNC(=O)c1cnccn1)c1ccc(F)cc1	70.3
CNc1ccccc(-c2ccc3ccccc3n2)c1=O	-140.5*
Cc1cc(NC(=O)/C=C/c2ccc(Cl)cc2)no1	-77.7*
COc1ccc(-c2csc3nc(-c4ccccc4F)oc(=O)c23)cc1	-101.0*
CN(C)c1ccc(NC(=O)CSc2nc(N)c(C(=O)Nc3ccc(N(C)C)cc3)s2)cc1	-151.1*
O=C(COc1ccc(/C=N/NC(=O)c2ccccc2O)cc1)Nc1ccccc1	-126.4*
CN(C)S(=O)(=O)Oc1cccc(C(=O)Nc2ccc(Cl)c(Cl)c2)c1	-184.7*
CCn1c(=O)c2cc(C(=O)NCCCOC)sc2c2ccccc21	-84.5*
[O-]/C(=C(\C(=S)Nc1ccc(SC(F)F)cc1)[n+]1ccccc1)c1ccc(Cl)cc1Cl	-71.5*
S=C(NCc1ccccn1)Nc1ccc(Br)cc1Cl	-143.2*
CCOC(=O)c1sc(=NC(=O)c2ccc(F)cc2)n(C)c1C	-103.9*
COc1ccc(NC(=O)c2cccn(CC=C(C)C)c2=O)cc1	-78.6*
COc1ccc(/C=C/C2=NN(C)C(=O)CC2)cc1	-119.7*
Cc1nc(NC(=O)c2cc3ccccc3o2)ccc1Br	-160.2*
O=C(Nc1ccc(Cl)c(Cl)c1)Nc1ccccn1	-177.7*
Nc1cccc(-c2nc3ccccc3s2)c1	-66.5*
CCOC(=O)c1nc(NNC(=O)c2ccc([N+](=O)[O-])cc2)sc1C	62.0
Cc1cc(C)n2nc(-c3ccc(Cl)cc3)cc2n1	-128.8*
SMILES	aSyn UTR act
Fc1ccc(-c2nnc(CSc3nnc4ccccn34)o2)cc1	-115.8*
COc1ccc(OCc2nc(N)nc(Nc3ccc(C)cc3)n2)cc1	-68.7*
COc1ccc(N(C(=O)c2cc3ccccc3oc2=O)C2C=CS(=O)(=O)C2)cc1 (stereo not drawn)	-61.8*
Cc1ccc(NC2=CC(=O)C(=O)c3ccccc32)cc1	102.9
CCCCOC(=O)c1ccc(Nc2ncnc3nc[nH]c23)cc1	-118.2*
O=C(c1ccco1)N1CCCC(Nc2ccc3c(c2)OCCO3)C1 (stereo not drawn)	-79.2*
O=C(c1cc(-c2ccc(Cl)c(Cl)c2)on1)N1CCOCC1	-151.5*
Cc1ccccc1-c1nc2cc(NC(=O)C3CC3)ccc2o1	-150.0*
Cc1cc(/C=N/n2cnnc2)c(C)n1-c1ccc(OCc2ccc(Cl)cc2Cl)cc1	113.1
CCOC(=O)c1cnn(-c2ncnc3sc4c(c23)CCC4)c1N	-74.5*
O=C(Nc1ccc(O)cc1)c1ccc(NC(=O)c2cccs2)cc1	-69.6*
Nc1ccc2c(c1Cl)C(=O)c1ccc(N)c(Cl)c1C2=O	-88.0*
Cc1ccccc1/C=N/Nc1nc2ccccc2c(=O)n1O	-129.4*
CCOC(=O)N1CCN(C(=O)CCCOc2ccccc2)CC1	-114.7*
O=C(N/N=C/c1cccs1)c1ccc2c(c1)OCO2	-65.4*
COc1ccc(NC(=O)/C=C/c2cccc(Br)c2)cn1	-189.6*
CCn1ncc(/C=C/C(=O)c2ccccc2)c1C	-70.5*
CCc1ccc(/C=C2\SC(=S)N(CCCC(=O)Nc3ccc(C(=O)O)cc3)C2=O)cc1	108.6
N#C/C(=C/c1ccc(N2CCCCC2)o1)c1cccc(F)c1	-333.7*
O=C1C=C(N2CCOCC2)c2ccccc2C1=O	113.6
COc1ccc(CNC(=O)Nc2ccccc2)cc1	-114.3*
COc1ccc(Nc2nc(N)nc(CSC(=S)N3CCCCC3)n2)cc1	-62.4*
O=C(CN1CC(=O)Nc2ccccc21)Nc1ccc(F)c(F)c1	-94.3*
COc1ncccc1-c1nnn(-c2ccc(F)cc2)n1	-97.0*
CC1C(O)=C(c2nc3ccccc3[nH]2)C(=N)N1c1ccccc1 (stereo not drawn)	-131.1*
SMILES	aSyn UTR act
CC(C)(C)C(=O)Nc1nnc(CCc2ccccc2)s1	-125.9*
CCC1=C/C(=C/N(C)c2ccccc2)C(=O)S1	-62.3*
CCC(C)(C)NC(=O)CCCSc1nc2ccccc2s1	-153.6*
CCOC(=O)c1ccc2c(c1)[nH]c(=S)n2CC	-64.2*
CCN(CC)c1ccc(/C=N/NC(=O)C2CC2)cc1	-61.8*
Clc1nc(CN2CCCCC2)nc2sc3c(c12)CCCC3	-67.7*
Cc1cc2nc(-c3ccc(NC(=O)C(C)C)cc3)oc2cc1C	-195.5*
CCOC(=O)NC(=O)CSc1nc(-c2ccc(C)c(C)c2)cn1-c1ccccc1	-154.2*
CCOCCCNC(=O)c1ccc(Br)cc1	-84.1*
CCOc1ccccc1NC(=S)/C(=C(\[O-])c1ccc2c(c1)OCCO2)[n+]1ccc(CC)cc1	-64.2*
Cc1occc1C(=O)NCCc1cccc(Cl)c1	-81.5*
NC(=O)C1=C[C@H](c2ccccc2)C[C@H](OCc2ccc(CO)cc2)O1	-66.6*
CCCn1c(CN2CCN(C(=O)OCC)CC2)nc2cc(NC(=O)C(C)C)ccc21	-70.2*
COc1cccc(C2=CC(c3cccc(OC)c3OC)n3nnnc3N2)c1 (stereo not drawn)	-294.6*
Nc1cnc(-c2ccccc2)nc1Cl	-62.5*
O=C(Nc1cccc(F)c1)c1c(O)c2ccccc2[nH]c1=O	-140.5*
O=C(Nc1ccc2c(c1)CCC2)c1cccs1	-144.9*
O=C(Nc1nnc(CCc2ccccc2)s1)c1ccccc1	-90.8*
COc1ccc(N2CCN(c3nccs3)CC2)cc1	-153.7*
CC(C)Sc1nnc(-c2c[nH]c3ccccc23)n1C	-110.5*
COC(=O)c1ccc(NC(=O)c2cc3sccc3n2C)cc1	-78.9*
O=c1c2[nH]c3ccccc3c2ncn1C1CCCCC1	-91.2*
O=C(CN1C(=O)C2C3C=CC(C3)C2C1=O)Nc1ccc2c(c1)OCCO2 (stereo not drawn)	-115.8*
C(=N\Nc1ncnc2nc[nH]c12)/c1cccs1	-68.7*
O=C1c2c(Br)c(Br)c(Br)c(Br)c2C(=O)N1c1ccccn1	-112.3*
SMILES	aSyn UTR act
O=C(NC1CCCCCCC1)c1ccc(F)cc1	-197.0*
Cc1ccc(OCC(=O)Nc2ccc(-c3nc4ncccc4o3)cc2)c(C)c1	-102.1*
COc1ccc(NC(=O)c2cc3c(=O)n(C)c4ccccc4c3n2C)cc1Cl	-71.6*
O=c1c2c3c(sc2nc2n1CCCCC2)CCCCC3	-152.5*
Cc1ccc(/C=N/NC(=O)Nc2ccccc2)o1	-79.6*
Cc1cc2ccccn2c1C(=O)c1ccc([N+](=O)[O-])o1	-147.3*
CCCCNC(=O)C1CC(c2cccc(F)c2)=NO1 (stereo not drawn)	-93.9*
CCC(C)/C(C)=N/NC(=O)c1ccc(CSc2nc3ccccc3s2)cc1 (stereo not drawn)	-156.1*
CC(=O)c1c(C)nc(-c2ccc(Cl)cc2)nc1N	-239.2*
COc1ccc(/C=N/Nc2nncc3ccccc23)cc1	67.1
O=C(Nc1ccc(Cl)cc1)c1ccc2nsnc2c1	-202.3*
Cc1ccc2nc(SCC(=O)N3CCOCC3)[nH]c2c1	-89.3*
Cc1csc(SCc2nnc(-c3ccc(Cl)cc3)o2)n1	-172.8*
CNc1ncc(C(=O)c2ccc(Cl)c(Cl)c2)s1	-148.5*
O=C1C=C(c2cc3ccccc3s2)CCC1	-86.3*
CCOC(=O)c1ccc(NC(=O)C2CC3CCC2C3)cc1 (stereo not drawn)	-128.2*

Bioassay records (PubChem BioAssay)
